Measured values taken from PMC4336329 (PLoS ONE, 2015).
Screen size: about 310,000 compounds; about 14,000 (4.5%) showed an effect of 50% or more. Effects have a minus sign here. Shown is part of a subset that was picked to be rich in strong results.

biological target: human ether-à-go-go-related gene (hERG) potassium channel (human, UniProt Q12809); assay: primary screen, population patch clamp on CHO cells stably expressing hERG; higher = less effect of the substance
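Also: peak tail current of the secondary pulse compared with the same well before compound.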

Chain of human ether-à-go-go-related gene (hERG) potassium channel (Q12809 whole entry, looked up): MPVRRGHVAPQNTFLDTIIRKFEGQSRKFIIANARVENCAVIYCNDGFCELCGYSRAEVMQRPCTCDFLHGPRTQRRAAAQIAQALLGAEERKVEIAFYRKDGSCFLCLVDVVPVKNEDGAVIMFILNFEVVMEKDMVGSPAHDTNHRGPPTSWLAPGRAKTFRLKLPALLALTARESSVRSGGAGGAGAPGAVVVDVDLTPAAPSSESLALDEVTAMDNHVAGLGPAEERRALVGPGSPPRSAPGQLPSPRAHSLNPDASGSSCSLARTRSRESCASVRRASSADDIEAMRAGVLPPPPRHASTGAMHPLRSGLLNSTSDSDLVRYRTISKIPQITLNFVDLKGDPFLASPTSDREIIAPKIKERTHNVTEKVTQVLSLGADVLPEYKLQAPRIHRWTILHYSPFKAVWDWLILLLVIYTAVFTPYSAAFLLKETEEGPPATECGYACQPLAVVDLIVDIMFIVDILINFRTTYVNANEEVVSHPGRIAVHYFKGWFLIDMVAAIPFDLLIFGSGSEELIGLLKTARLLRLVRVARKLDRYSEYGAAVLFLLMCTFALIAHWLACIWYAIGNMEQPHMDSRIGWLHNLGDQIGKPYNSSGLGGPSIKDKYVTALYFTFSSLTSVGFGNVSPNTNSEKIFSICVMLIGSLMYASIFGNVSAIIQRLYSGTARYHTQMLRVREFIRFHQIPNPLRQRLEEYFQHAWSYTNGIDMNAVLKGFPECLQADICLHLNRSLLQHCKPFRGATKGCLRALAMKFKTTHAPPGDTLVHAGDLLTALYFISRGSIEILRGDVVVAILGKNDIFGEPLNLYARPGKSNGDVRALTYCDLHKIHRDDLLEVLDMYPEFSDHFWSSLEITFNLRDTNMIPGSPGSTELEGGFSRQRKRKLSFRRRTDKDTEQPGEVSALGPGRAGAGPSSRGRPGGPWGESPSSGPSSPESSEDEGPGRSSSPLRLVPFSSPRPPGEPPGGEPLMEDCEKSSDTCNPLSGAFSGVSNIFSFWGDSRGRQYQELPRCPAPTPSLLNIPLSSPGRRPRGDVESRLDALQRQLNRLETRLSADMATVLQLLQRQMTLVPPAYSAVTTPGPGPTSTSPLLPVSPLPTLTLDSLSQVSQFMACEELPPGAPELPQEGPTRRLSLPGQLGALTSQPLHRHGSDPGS

| Compound | hERG current change (%, negative = inhibition) at 10uM |
| --- | --- |
| O=C1CC(NS(=O)(=O)c2ccc3ccccc3c2)CN1c1ccccc1 (stereo not shown) | -0.798% |
| CN(C(=S)Nc1ccc(SC(F)F)cc1)C(c1ccccc1)c1ccccc1 | -0.128% |
| Cc1ccc(-c2ccc(C(=O)O)[nH]2)cc1 | -19.1% |
| Cc1ccccc1OCc1n(CC(=O)OC2CC(C)CCC2C(C)C)c2ccccc2[n+]1C.[Cl-] (stereo not shown) | -72% |
| Cc1ccc(OCCCCCN2CCOCC2)cc1 | 4.39% |
| O=C(N/N=C/c1ccc[nH]1)c1cc(-c2cccs2)nc2ccccc12 | 0.659% |
| COc1cc(CN2CCC(C(=O)NCC(C)(C)CN(C)C)CC2)ccc1OCc1ccccc1.O=C(O)C(=O)O | 13.6% |
| Cc1ccc(S(=O)(=O)N2CCN(Cc3cc(=O)n4ccccc4n3)CC2)cc1C | -40.5% |
| O=C(CN1CCN(C(=O)c2ccco2)CC1)Nc1cccc(S(=O)(=O)N2CCCC2)c1 | -16.2% |
| COc1cccc(N2CCN(CC(=O)Nc3ccc(S(=O)(=O)N4CCCCCC4)cc3)CC2)c1 | -21.9% |
| Cc1cc(/C=C2\SC(=Nc3ccc(N4CCOCC4)cc3)N(C)C2=O)c(C)n1-c1cccnc1 | 11.3% |
| Cc1cc(NC(=O)C2CC=CCC2C(=O)O)no1 (stereo not shown) | -1.9% |
| O=C(NCc1cccs1)C1CCN(S(=O)(=O)c2cccs2)CC1 | -32.1% |
| CCCNc1c(NS(=O)(=O)c2ccc(OC)c(OC)c2)c(=O)oc2ccccc12 | -74.1% |
| Cc1ccc(N(CC(=O)NCc2ccc(F)cc2)S(=O)(=O)c2c(C)nn(C)c2C)cc1 | -24.5% |
| CCc1ccccc1NC(=O)C/C(C)=N/NC(=O)COc1ccccc1C | 9.02% |
| Clc1ccc2c(c1)C(C1=NCCN1)c1ccccc1CS2.O=C(O)/C=C\C(=O)O (stereo not shown) | -8.02% |
| Cc1ccc(NC(=O)CSCc2ccco2)cc1 | 21.7% |
| COc1cc2cc(Oc3ccc4ccc(=O)oc4c3)c(=O)oc2cc1OC(C)=O | 0.234% |
| C=CCN(c1ccccc1)S(=O)(=O)c1cccc(C(=O)Nc2ncccc2O)c1 | 8.35% |
| CCOc1ccc(NC(=O)CN(C)C(=O)c2ccccc2Cc2ccccc2)cc1OCC | -14% |
| O=C(NCCN1CCN(C(=O)c2cccs2)CC1)C(=O)Nc1ccc(Br)cc1 | -73.7% |
| O=c1ccc2cc(S(=O)(=O)N3CCN(c4ccccc4)CC3)ccc2o1 | -0.646% |
| CC1CCN(C(=O)CC(NC(=O)c2ccccc2Cl)c2ccccc2)CC1 (stereo not shown) | -15.7% |
| Cc1ccc(NC(=O)CSCC(=O)N2CCN(c3cccc(C(F)(F)F)c3)CC2)cc1 | -13% |
| Cl.Clc1ccc(OCCCN2CCc3ccccc3C2)c(Br)c1 | -34.8% |
| Cc1cccc(N2CCN(C(=O)c3cc(S(=O)(=O)N(C)C)ccc3N3CCCC3)CC2)c1C | -12.3% |
| CCn1c(SCC(=O)Nc2nonc2C)nnc1-c1ccoc1C | -1.18% |

| Compound | hERG current change (%, negative = inhibition) at 10uM |
| --- | --- |
| O=C1CSC(=S)N1Cc1cccnc1 | -2.25% |
| Br.N=C1CCCN1CC(=O)c1ccc(Cl)cc1 | 1.8% |
| Cc1cc(C)c2c(n1)nn1c(N3CCN(c4ccccc4C)CC3)cc(C)nc21 | 7.78% |
| CCc1ccccc1NC(=O)Cn1nnc(C(=O)NCc2cccs2)c1N | 13.8% |
| Cc1c(C(N)=O)sc(N)c1C(=O)OC(C)C | 9.72% |
| Cn1nc(C(F)(F)F)c(-c2ccc(Br)cc2)c1NC(=O)c1cccnc1 | 0.61% |
| COc1ccc(CCc2nnc(CCC(=O)N(C)Cc3ccnc4ccccc34)o2)cc1 | -37.7% |
| CCCCC(CC)C(=O)Nc1ccc(C#N)cc1 (stereo not shown) | -52.5% |
| O=C(NCCc1c[nH]c2ccccc12)C(F)(F)F | 3.79% |
| Cc1cc(Nc2cccc(O)c2)c2ccccc2n1.Cl | -64.2% |
| O=C1CCCc2c1cc(C(=O)Nc1ccc(Cl)cn1)c(=O)n2-c1ccccc1 | -60.1% |
| Cn1c(CCN2CCCCC2)nc2cc([N+](=O)[O-])ccc21 | -70.2% |
| CCOc1ccc(N2CC(C(=O)N3CCCC3)CC2=O)cc1 (stereo not shown) | -4.65% |
| COc1cc(NC(=O)C(=O)Nc2ccc3nc4n(c(=O)c3c2)CCCCC4)cc(OC)c1OC | -1.55% |
| O=C(NN1CCOCC1)c1ccc(F)cc1 | 1.47% |
| O=C(Nc1cccc(Cl)c1N1CCCC1)c1ccc(Br)o1 | -5.58% |
| CC(=O)c1ccc(N2C(=NC(=O)C3CCCO3)SC3CS(=O)(=O)CC32)cc1 (stereo not shown) | -39.7% |
| O=C(Cn1ncn2c(cc3ccccc32)c1=O)NCCC1=CCCCC1 | 7.76% |
| Cc1cc(=O)oc2cc(OCC(=O)N3CCN(c4ccc(F)cc4)CC3)ccc12 | -53% |
| O=C(c1ccncc1)N(Cc1ccco1)Cc1cc2ccccc2[nH]c1=O | -43.5% |
| Cc1ccsc1C(=O)C1CCCN(Cc2cnn(C)c2)C1 (stereo not shown) | 12% |
| Cc1[nH]c(C)c2c(=O)[nH]ncc12 | 16.6% |
| CN(c1ccc(C(=O)N2CCOCC2)cc1)S(=O)(=O)c1cccs1 | 29% |
| COc1ccc(NC(C)=[N+](C)CCNS(=O)(=O)c2ccc(Cl)cc2)cc1Cl.[I-] | -69.5% |
| CC(=O)Oc1ccc2oc(=O)c3c(c2c1)CCCN3C(=O)CN1CCN(c2ncccn2)CC1 | -7.91% |
| Cc1ccc(NC(=O)CNC(=O)c2ccco2)nc1 | 17.3% |
| COc1ccc2ccccc2c1CNCCc1ccccc1.Cl | -53.1% |
